In ChEMBL document CHEMBL1157539, “Thousands of chemical starting points for antimalarial lead identification” (Nature, 2010):

What was measured:
Format in all cases: functional
[1] = test system: Plasmodium falciparum; assay: GSK_TCMDC: Inhibition of Plasmodium falciparum 3D7 in whole red blood cells, using parasite LDH activity as an index of growth. Test compounds present at 2uM
[2] = test system: Plasmodium falciparum; assay: GSK_TCMDC: Inhibition of Plasmodium falciparum Dd2 in whole red blood cells, using parasite LDH activity as an index of growth. Test compounds present at 2uM
[3] = test system: HepG2; assay: GSK_TCMDC: Percent inhibition of human HepG2 cell line. Test compounds present at 10uM.

Structure (SMILES)	Inhibition [1] [%]	Inhibition [2] [%]	Inhibition [3] [%]
COc1ccccc1CCNc1nccc(N[C@@H](Cc2ccccc2)C(=O)NCc2cccs2)n1.O=C(O)C(F)(F)F	90	79	34
Br.CC1(C)N=C(N)N=C(N)N1OCc1cccc(C#N)c1	94	2	57
Br.c1cc(Nc2nc(-c3ccc(-c4csc(Nc5ccncc5)n4)cc3)cs2)ccn1	100	99	91
CCN(CC)CCCn1c(N)c(-c2nc3ccccc3[nH]2)c2nc(C#N)c(C#N)nc21	100	99	8
Cc1cc(N[C@@H](CC(C)C)C(=O)Nc2ccccc2)nc(NCCc2ccc(F)cc2)n1.O=C(O)C(F)(F)F	100	94	8
O=C(Nc1cc(F)c(F)c(-c2cccnc2)c1)N1CCc2cc(Cl)c(Cl)cc21	94	9	0
Cc1ccc(NC(=O)c2ccc(CN3CCCN(CC4CCCCC4)CC3)cc2)cc1C.O=C(O)C(F)(F)F	86	32	38
O=C(Nc1ccc(-c2nc3ccccc3[nH]2)cc1)c1ccc(N2CCOCC2)c([N+](=O)[O-])c1	100	28	47
CCCNCc1ccc(-c2ccc(CN(Cc3cnc(C)cn3)C(=O)/C=C/c3ccccc3C)cc2)nc1.O=C(O)C(F)(F)F	95	15	7
COc1cccc(CN2CCCC(CCC(=O)Nc3ccc(C(F)(F)F)cc3)C2)c1O (stereo not drawn)	98	97	15
O=C(/C=C/c1ccc(Cl)c(Cl)c1)NC1CCN(CCNC(=O)c2cccc(Cl)c2)CC1.O=C(O)C(F)(F)F	100	45	22
COc1ccc2c(O)c(C3CCC(c4ccc(Cl)cc4)CC3)c(C)nc2c1 (stereo not drawn)	97	84	2
COC(=O)CCCCOc1cc(Cc2cnc(N)nc2N)cc(OC)c1OC	97	0	0
CC(=O)Nc1ccc(C(=O)Nc2cccc(-c3cccc(-c4nc5cc(C(F)(F)F)ccc5[nH]4)c3)c2)cn1	100	97	8
Cc1nc(N/C(N)=N/C(=O)NC2CCCCC2)nc2ccccc12	95	99	21
COc1ccc2nccc(N3CCC(NCCNCc4ccc5c(n4)NC(=O)CS5)C3)c2n1.Cl (stereo not drawn)	100	5	0
CN1CCCC(OC(=O)c2ccccc2)C1 (stereo not drawn)	100	0	4
Oc1ccc2nc(NCCCc3ccccc3)nc(NCCc3ccccc3)c2c1	99	88	31
O=C(COC(=O)c1cccc(S(=O)(=O)N2CCc3ccccc32)c1)NNC(=O)c1cccs1	96	4	4
N=C(/N=C(/NCCCCCCN/C(=N\C(=N)Nc1ccc(Cl)cc1)N1CCOCC1)N1CCOCC1)Nc1ccc(Cl)cc1	93	91	0
CS(=O)(=O)c1ccc(CCNCc2ccc(-c3ccc(CN(C(=O)C4CC(=O)c5ccccc54)C4CCN(Cc5ccccc5)CC4)cc3)nc2)cc1.O=C(O)C(F)(F)F (stereo not drawn)	100	49	9

Structure (SMILES)	Inhibition [1] [%]	Inhibition [2] [%]	Inhibition [3] [%]
CS(=O)(=O)CCCNCc1ccc(-c2cc3c(Nc4ccc(OCc5ccccc5)cc4)ncnc3cn2)o1	87	16	10
COc1ccc2nc3cc(Cl)ccc3c(NCCc3ccccc3)c2c1.Cl	94	82	0
CC(C)C[C@@H](/C=N/N1CCOC1=O)NC(=O)[C@H](CC(C)C)NC(=O)c1ccc(OCCN2CCOCC2)cc1	92	87	5
N#Cc1ccc(C=NNc2nc3ccccc3[nH]2)cc1	100	71	0
O=C(NC1CCN(Cc2ccccc2)CC1)c1ccc2c(=O)n(Cc3ccc(Cl)cc3)c(=S)[nH]c2c1	100	100	16
CC(C)CCNC(=O)C1Cc2c([nH]c3cc(Br)ccc23)C2(CCN(CCc3ccccc3)CC2)N1 (stereo not drawn)	97	48	14
COc1cccc2c(NN=Cc3cccc(Cl)c3)ccnc12	100	77	19
Cl.N#Cc1ccc2c(c1)CCN(CCC1CCC(NC(=O)Nc3ccnc4ccccc34)CC1)C2 (stereo not drawn)	100	77	38
Cc1cc(N[C@@H](Cc2ccccc2)C(=O)NCc2cccc(F)c2)nc(Nc2ccccc2)n1.O=C(O)C(F)(F)F	100	92	20
CS(=O)(=O)c1ccc(-c2nc(NCC3CCCCC3)cc(C(F)(F)F)n2)cc1	83	76	0
COc1cc2nc(Nc3ccc(C)cc3)nc(Nc3ccc(C)cc3)c2cc1OC.Cl	100	100	99
CC1(C)N=C(N)N=C(N)N1c1ccccc1.Cl	98	1	16
Cc1cc(NC(=O)c2ccsc2)ccc1OC1CCN(Cc2ccc(F)cc2)CC1.O=C(O)C(F)(F)F	83	47	9
NS(=O)(=O)c1cccc(Nc2nc(N[C@@H]3CCNC3)nc3cc[nH]c(=O)c23)c1.O=C(O)C(F)(F)F	99	98	7
Cc1cccc2nc(-c3cccc(-c4cccc(CN5CCN(c6ccncc6)CC5)c4)c3)[nH]c12.O=C(O)C(F)(F)F	100	96	47
Cc1c(Cl)cccc1S(=O)(=O)Nc1ccc(CCN2CCC(N)CC2)cc1.Cl	90	4	23
Cc1cc(N2C(N)=NC(N)=NC2(C)C)ccc1Cl.Cl	95	0	66
Fc1cccc(COc2ccc(Nc3ncnc4sc(C#CCNC5CCC5)cc34)cc2Cl)c1	100	73	15
CCn1cnc2c(Nc3cccc([N+](=O)[O-])c3)nc(N3CCC(N4CCCCC4)CC3)nc21	98	35	31
Br.Cc1cc(Br)c(OCCCON2C(=N)N=C(N)NC2(C)C)c(Br)c1	95	97	62
COc1ccc(-c2cc3nc4c(c(NCCCn5ccnc5)n3n2)CCCC4)cc1	95	74	5

Structure (SMILES)	Inhibition [1] [%]	Inhibition [2] [%]	Inhibition [3] [%]
O=C(NC1CCN(Cc2ccccc2)CC1)c1cccc(-c2cc3cc(Cl)c(Cl)cc3[nH]2)c1.O=C(O)C(F)(F)F	100	86	15
CCCCCc1cc(OC(=O)CCCN(CC)CC)c2c(c1)OC(C)(C)C=C2C1=CCN(Cc2ccc3ccccc3c2)CC1	100	92	94
COc1ccc(CN(C)CC(O)COc2ccc(NC(=O)c3cccc4c(=O)c5cccc(OC)c5[nH]c34)cc2)cc1OC (stereo not drawn)	93	65	72
O=C(Cn1c(CCc2cccc(F)c2F)cc(=O)c2cccnc21)N(CCN1CCCC1)Cc1ccc(-c2ccc(C(F)(F)F)cc2)cc1.O=C(O)C(O)C(O)C(=O)O	99	64	48
COc1ccc2nccc(N3CCC(NCCNS(=O)(=O)c4ccc5c(c4)NC(=O)CS5)C3)c2n1.Cl (stereo not drawn)	97	18	12
Cc1cc(NCCc2ccccc2)nc(N/C(=N/CC(=O)OC(C)(C)C)Nc2ccc(C(F)(F)F)cc2)n1.I	100	97	23
CC1(C)N=C(NC(=O)c2ccc([N+](=O)[O-])cc2)N=C(N)N1OCc1ccc2ccccc2c1	95	78	64
CCOc1ccc2c(=NN=Cc3ccccc3F)cc(C)[nH]c2c1	100	77	0
CO/C(=C\C=C\c1cc2cc(Cl)c(Cl)cc2[nH]1)C(=O)NCCCN1CC(C)N(C)CC1C (stereo not drawn)	92	73	38
CC(C)NCc1cccc(-c2ccc(NS(=O)(=O)c3cccc4cccnc34)cc2)c1.O=C(O)C(F)(F)F	90	10	21
CC(C)=C(C(=O)OCc1ccccc1)N1C(=O)[C@@H](NC(c2ccccc2)(c2ccccc2)c2ccccc2)[C@H]1[S+]([O-])CC(=O)OC(C)(C)C (stereo partly drawn)	92	78	0
Cc1ccc(Nc2nccc(NCC(O)c3cccc(C)c3)n2)cc1 (stereo not drawn)	90	23	22
CCNc1cc(C(=O)N[C@@H](Cc2ccccc2)[C@H](O)CNCCc2cc(OC)cc(OC)c2)cc(N2CCCCS2(=O)=O)c1.Cl	89	28	3
Brc1ccc(Nc2ccnc3cc(-c4nccs4)ccc23)cc1Oc1ccnc2cc(-c3nccs3)ccc12	91	83	15
Cc1cccc(C)c1CNc1nc(N2CCOCC2)cc2c(C)c(C)[nH]c12.Cl	92	64	51
COC(=O)c1ccc(NC(=O)Nc2cccc(CCNCc3ccccc3)c2)cc1.O=C(O)C(F)(F)F	96	10	2
Cc1ccc2[nH]c3c(NCCCN4CCOCC4)ncnc3c2c1	100	9	0
CCCCn1c(SC(C)C)nc2c(c1=O)C1(CCCCC1)Cc1ccccc1-2	99	60	1
COc1ccc(NC(=O)NC2CCN(CCCCCNC(=O)/C=C/c3ccc(Cl)c(Cl)c3)CC2)cc1	96	1	5
